Screening results deposited in PubChem BioAssay by several laboratories.
KKLEB cytotox: reduces viability of KKLEB cystic fibrosis airway cells; KKLEB CF airway cells viability, ATPlite luminescence, overnight; hits give low values; cells stimulated with P. aeruginosa culture filtrate; activity change (cytotoxicity), % at 5 µM; 360,000 tested, 0.36% active;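 active = corrected activity change at or below -50% at 5 µM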
CF NFkB block: blocks PAF-induced NF-kB reporter in cystic fibrosis cells | KKLEB NF-kB-GFP reporter, GFP fluorescence overnight | inhibition, % at 5 µM | 360,000 tested, 0.86% active;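 active = at least 50% inhibition at 5 µM, scaled per plate between neutral and stimulator controls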;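 note: PAF is a Pseudomonas aeruginosa culture filtrate used as stimulus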
Peg3 promoter: reduces Peg3 promoter-driven luciferase expression in HeLa. HeLa PEG-Prom luciferase reporter, luminescence, overnight. inhibition, % at 20 µM. 360,000 tested, 1.7% active;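 active = inhibition of at least 50% at 20 µM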
HIF-2a block: blocks HIF-2a reporter activity | 786-0 RCC cells HIF-2a reporter, luciferase luminescence, overnight | inhibition, % at 18.8 µM | 360,000 tested, 0.72% active | AID 624352;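 active = inhibition of the luminescence signal of 40% or more relative to plate controls, in a single-dose primary screen at 18.75 µM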
CHOP inhibitor: inhibitors of CHOP induction in ER stress response. inhibition, % at 10 µM. 220,000 tested, 3.8% active. CHO-K1 CHOP-promoter luciferase, tunicamycin-induced, 15-18 h;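 active = compounds that reduced the stress-induced luciferase reporter signal by more than about 70% of percent inhibition, limit read from the data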
MITF TRPM1 inh: MITF TRPM1 promoter inhibition in SK-MEL-5 cells | inhibition, % at 12.5 µM | AID 488899 | 330,000 tested, 0.83% active | SK-MEL-5 TRPM1 promoter luciferase, 24 h;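 active = mean inhibition across replicates of 60% or more, whatever share of single replicates reaches that level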
CF NFkB conf: CF NF-kB inhibition confirmation, single concentration; shares compounds with CF NFkB block; KKLEB CF airway cells, PAF-induced NF-kB-GFP fluorescence, overnight; inhibition, % at 5 µM; 1,300 tested, 64% active; in the data active = inhibition above about 40%;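 note: stimulus PAF is a Pseudomonas aeruginosa filtrate and not platelet activating factor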
Mdm2-MdmX confirm: Mdm2/MdmX (human) interaction inhibition, confirmed. AID 504601. inhibition, % at 8 µM. SaOS-2 split-luciferase Mdm2/MdmX complementation, luminescence. shares compounds with HIF-2a block. 740 tested, 99% active;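 active = mean inhibition of the luminescence signal across two replicates at or above 26 percent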
Target sequence (O15151 whole entry, looked up): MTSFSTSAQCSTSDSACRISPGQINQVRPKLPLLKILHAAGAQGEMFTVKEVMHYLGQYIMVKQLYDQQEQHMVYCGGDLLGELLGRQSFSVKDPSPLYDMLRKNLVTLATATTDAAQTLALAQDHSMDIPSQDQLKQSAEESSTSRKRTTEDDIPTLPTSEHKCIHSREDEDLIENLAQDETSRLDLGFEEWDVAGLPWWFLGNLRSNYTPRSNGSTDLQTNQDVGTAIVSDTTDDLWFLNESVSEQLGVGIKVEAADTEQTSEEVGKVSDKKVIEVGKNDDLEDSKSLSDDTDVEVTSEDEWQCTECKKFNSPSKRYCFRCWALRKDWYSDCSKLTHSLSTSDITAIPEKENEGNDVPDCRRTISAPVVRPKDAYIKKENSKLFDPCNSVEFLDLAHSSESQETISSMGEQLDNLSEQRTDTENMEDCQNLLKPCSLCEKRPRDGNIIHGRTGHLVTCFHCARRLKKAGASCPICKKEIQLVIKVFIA
Target sequence (Q00987 whole entry, looked up): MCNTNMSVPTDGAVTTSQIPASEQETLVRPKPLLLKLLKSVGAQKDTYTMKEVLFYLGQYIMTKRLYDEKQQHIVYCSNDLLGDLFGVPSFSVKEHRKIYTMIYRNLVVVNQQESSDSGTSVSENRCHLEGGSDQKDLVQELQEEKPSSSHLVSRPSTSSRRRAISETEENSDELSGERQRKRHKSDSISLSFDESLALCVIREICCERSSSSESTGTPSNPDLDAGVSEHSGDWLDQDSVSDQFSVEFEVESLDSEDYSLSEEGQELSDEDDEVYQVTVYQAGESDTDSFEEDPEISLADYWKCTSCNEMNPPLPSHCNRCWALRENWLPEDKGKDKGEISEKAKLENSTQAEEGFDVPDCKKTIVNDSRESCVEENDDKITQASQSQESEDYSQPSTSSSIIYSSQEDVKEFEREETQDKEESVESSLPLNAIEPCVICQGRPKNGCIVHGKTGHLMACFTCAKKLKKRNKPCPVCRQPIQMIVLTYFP
HIF-2a conf: HIF-2a inhibition, single concentration confirmation | shares compounds with HIF-2a block | 786-0 RCC cells, HIF-2a luciferase reporter luminescence, overnight | inhibition, % at 18.8 µM | 1,800 tested, 56% active;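 active = mean inhibition across four replicates of at least 40 percent at the single tested concentration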
HIF-1a counter: HIF-1a inhibition counter-screen for HIF-2a hits | inhibition, % at 18.8 µM | shares compounds with HIF-2a block | MiaPaCa-2 HIF-1a luciferase reporter, desferoxamine, overnight | 1,800 tested, 72% active;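 active = mean inhibition of the reporter signal across four replicates at the single tested dose of 50% or more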
Large screens that a line does not name were inactive (follow-up assays come after a bar, where shown). Only some compounds are listed: those with a hit (about 4.3% of all), similar ones and a draw of the others.

CCOC(=O)COc1ccc2ccccc2c1/C=C/[N+](=O)[O-]	CF NFkB block 62.3, Peg3 promoter 107.0, HIF-2a block 90.2, CHOP inhibitor 109.4, MITF TRPM1 inh 82.9 | CF NFkB conf 106.7 | HIF-2a conf 85.8 | HIF-1a counter 104.4
COc1ccc(-c2csc3ncnc(Sc4nnnn4C)c23)cc1	CF NFkB block 58.5, Peg3 promoter 69.0, HIF-2a block 61.7 (no result: CHOP inhibitor) | CF NFkB conf 54.2 | HIF-2a conf 62.4 | HIF-1a counter 103.9
Cc1cc(C(=O)Cn2ncc(Cl)c(Cl)c2=O)c(C)n1CC(F)(F)F	CF NFkB block 76.9, Peg3 promoter 99.7, HIF-2a block 94.3 | CF NFkB conf inactive | HIF-2a conf inactive | HIF-1a counter 103.3
CC(C)(C)NC(=O)CN(C(=O)c1snc(C(=O)NC2CCCCC2)c1N)c1ccccc1F	none (no result: CHOP inhibitor)
O=C(Nc1ccc(S(=O)(=O)Nc2nccs2)cc1)c1cccc(N2C(=O)c3ccccc3C2=O)c1	none
CC(=C/c1ccccc1)/C=N/n1c(-c2ccncc2)n[nH]c1=S	CF NFkB block 76.3 | CF NFkB conf 78.4 | Mdm2-MdmX confirm 89.2
Cn1nnnc1Sc1ncnc2scc(-c3ccccc3Cl)c12	CF NFkB block 56.2, Peg3 promoter 105.6, HIF-2a block 65.4 (no result: CHOP inhibitor) | CF NFkB conf inactive | HIF-2a conf inactive | HIF-1a counter 90.7
Cn1c(SCC(=O)N2CCc3ccccc32)nnc1-c1ccc(S(=O)(=O)N2CCCC2)cc1	none
Cn1nnnc1Sc1ncnc2scc(-c3cccc(S(C)(=O)=O)c3)c12	CF NFkB block 52.1, Peg3 promoter 100.1, HIF-2a block 63.4, MITF TRPM1 inh 77.9 (no result: CHOP inhibitor) | CF NFkB conf inactive | HIF-2a conf inactive | HIF-1a counter 65.7
CS(=O)(=O)c1ccc(C(=O)OCC(=O)NC23CC4CC(CC(C4)C2)C3)cc1[N+](=O)[O-]	CF NFkB block 61.4, Peg3 promoter 100.3, HIF-2a block 92.0 | CF NFkB conf inactive | HIF-2a conf 64.0 | HIF-1a counter 94.3
CCC(CC)C(C(=O)NCc1ccccc1)N1CCN(CCN2CCOCC2)CC1 (stereo not given)	none (no result: KKLEB cytotox, CF NFkB block, Peg3 promoter, CHOP inhibitor, MITF TRPM1 inh)
O=C(Nc1ccc(S(=O)(=O)N2CCCCCC2)cc1)c1[nH]ncc1[N+](=O)[O-]	CF NFkB block 70.1, HIF-2a block 40.3, MITF TRPM1 inh 70.2 (no result: CHOP inhibitor) | CF NFkB conf inactive | HIF-2a conf 73.8 | HIF-1a counter 87.8
O=C(Nc1cccc(S(=O)(=O)N2CCCC2)c1)c1ccc2c(=O)n3c(nc2c1)CCCCC3	none
Cc1ccc(OCCNC(=O)c2ccccc2SCC(=O)N2CCCC2)cc1	none (no result: CHOP inhibitor)
O=C(Nc1ccncc1)Nc1cccc(C(F)(F)F)c1	none (no result: CHOP inhibitor)
Cc1ccc(C(=O)CSc2nc(C(C)C)nc3ccccc23)cc1	none
N#Cc1c(Oc2ccc3ccccc3c2)sc(C(=O)c2ccccc2)c1N	CF NFkB block 50.6, HIF-2a block 42.5 | CF NFkB conf inactive | HIF-2a conf inactive | HIF-1a counter inactive
CCCCNC(=O)c1ccc2nc(CC)c(N(CCC(C)C)CCN(C)C)n2c1	none (no result: CHOP inhibitor, MITF TRPM1 inh)
Cc1ccc(S(=O)(=O)N2CCCC2)cc1C(=O)NCCOc1ccccc1	none (no result: CHOP inhibitor)
O=C1NC(c2ccccc2)=C(c2ccccc2)C1=O	none
O=C(c1ccco1)N1CCN(c2ncnc3scc(-c4ccccc4)c23)CC1	none
COc1cc(C(=O)Nc2nnc(CC(C)(C)C)s2)c([N+](=O)[O-])cc1OC	none
CC(=O)Nc1ccc(Nc2nc(-c3sc(NC(C)=O)nc3C)cs2)cc1	CF NFkB block 67.3, HIF-2a block 67.8 (no result: CHOP inhibitor) | CF NFkB conf 87.1 | HIF-2a conf 66.0 | HIF-1a counter 91.0
Nc1cc(OCC(F)(F)F)cc([N+](=O)[O-])c1	none
C=C1C(=O)C2=CC1CCC(=O)C1(C)CCC(OC(C)=O)C(C)(C)C1CC2O (stereo not given)	CF NFkB block 82.6, Peg3 promoter 98.8, HIF-2a block 85.9 (no result: CHOP inhibitor, MITF TRPM1 inh) | CF NFkB conf 83.5 | HIF-2a conf 95.5 | HIF-1a counter 104.9
CC1(C)O[C@@H]2C[C@H]3[C@@H]4CCC5=CC(=O)C=C[C@]5(C)[C@@]4(F)[C@@H](O)C[C@]3(C)[C@]2(C(=O)CO)O1	CF NFkB block 66.9 | CF NFkB conf inactive
O=C(COc1cccnc1[N+](=O)[O-])Nc1ccc(S(=O)(=O)N2CCOCC2)cc1	none
CCOC(=O)N1C(=O)[C@@](c2ccc(Cl)cc2)(C(C)C)N1C(=O)OCC	CF NFkB block 69.8, Peg3 promoter 99.6, HIF-2a block 67.6 (no result: CHOP inhibitor) | CF NFkB conf inactive | HIF-2a conf 57.8 | HIF-1a counter 85.1
COC(=O)N1CCC2CC1c1c(Cl)cccc12 (stereo not given)	none (no result: CHOP inhibitor, MITF TRPM1 inh)
CC1CCC/C=C/C(=O)c2c(O)cc(O)cc2CC(=O)O1 (stereo not given)	CF NFkB block 82.4, Peg3 promoter 105.9, HIF-2a block 90.8, MITF TRPM1 inh 91.6 | CF NFkB conf inactive | Mdm2-MdmX confirm 103.5 | HIF-2a conf 79.6 | HIF-1a counter 101.9
O=C1C=C(NC2=CC3OC(c4ccccc4)OCC3OC2=O)CCC1 (stereo not given)	CF NFkB block 71, CHOP inhibitor 95, MITF TRPM1 inh 65 | CF NFkB conf 47
S=C(NCC1CCCO1)NC1CCCCC1 (stereo not given)	none
Cc1ccc2[nH]cc(C(=O)CCl)c2c1	CF NFkB block 60.0, Peg3 promoter 108.1 | CF NFkB conf 85.6 | Mdm2-MdmX confirm 103.5
Cn1cc([N+](=O)[O-])c(C(=O)Nc2ccc(C3CCCCC3)cc2)n1	CF NFkB block 52.1 | CF NFkB conf inactive
CC1=CC(C)(C)Nc2ccc(OC(=O)CN3C(=O)c4ccccc4C3=O)cc21	CF NFkB block 50.9, Peg3 promoter 102.0, HIF-2a block 87.5 | CF NFkB conf inactive | HIF-2a conf 88.0 | HIF-1a counter 95.9
COC(=O)c1cc(Cl)c(NC(=O)C(C)C)cc1OC	none
COc1ccc([C@]2(C(C)C)ON(c3ccccc3C(F)(F)F)C2=O)cc1	CF NFkB block 58.3, Peg3 promoter 66.2 (no result: CHOP inhibitor) | CF NFkB conf 51.7
CC(C)c1ccc(NC(=O)Nc2nc(C(N)CCc3ccccc3)cs2)cc1 (stereo not given)	CF NFkB block 54, Peg3 promoter 98 (no result: CHOP inhibitor, MITF TRPM1 inh) | CF NFkB conf inactive
O=C(Nc1ccc2nc3n(c(=O)c2c1)CCCCC3)c1cc([N+](=O)[O-])ccc1F	CF NFkB block 71.4, Peg3 promoter 107.6, HIF-2a block 45.8, MITF TRPM1 inh 67.4 (no result: CHOP inhibitor) | CF NFkB conf inactive | HIF-2a conf inactive | HIF-1a counter 105.3
